The source of these data is PubChem BioAssay (NCI).

“And” between values parts separate entries of the source, which are not always exact repeats. Equal values may be shown once. Compounds without any hit were thinned out: in the full panel of roughly 83,000, 20% have a hit.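 Cell lines were cultured in 96-well plates, exposed to a single compound concentration, and assessed for percent growth 48 hours later.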 The source made the active and inactive calls. Rule for the calls: active = growth percent below 10; inactive = the rest.

Common to all, as to experiment: NCI-60 one-dose screen, 48 h (100 = growth as untreated, 0 = no growth, -100 = all killed)
One experiment has as its system NCI-H226 lung. Conditions: 10 µM.
In the next experiment the test system is NCI-H322M lung. Conditions: 10 µM.
A further experiment relates to HOP-62 NSCLC. To be noted: 10 µM.
The next experiment has as its system NCI-H460 lung. To be noted: 10 µM.
For another experiment, the system named is A549/ATCC NSCLC. Conditions: 10 µM.
Another experiment has as its system 786-0 renal. Conditions: 10 µM.
The subject of another experiment is DU-145 prostate. To be noted: 10 µM.
Another experiment relates to SF-268 CNS. Conditions: 10 µM.
The next experiment has as its system SF-295 CNS. To be noted: 10 µM.
The next experiment concerns SF-539 CNS. To be noted: 10 µM.
The subject of another experiment is HCT-15 colon. To be noted: 10 µM.
The test system of a further experiment is HT29 colon. To be noted: 10 µM.
For the next experiment, the system named is SNB-75 CNS. Conditions: 10 µM.
The subject of the next experiment is SNB-19 CNS. Conditions: 10 µM.
In a further experiment the test system is PC-3 prostate. To be noted: 10 µM.
The test system of a further experiment is EKVX NSCLC. To be noted: 10 µM.
The next experiment relates to UO-31 renal. Conditions: 10 µM.
In another experiment the test system is ACHN renal. Conditions: 10 µM.
In a further experiment the test system is HL-60(TB) leukemia. To be noted: 10 µM unless noted.
In another experiment the test system is MOLT-4 leukemia. To be noted: 10 µM.

With `COC1[C@@H]2C[C@H]3C(C)(C)O[C@@](C/C=C(/C)C(=O)O)(C2=O)[C@]32Oc3c(CC=C(C)C)c4c(c(O)c3C(=O)[C@H]12)C=CC(C)(C)O4` (stereo not given in full), the growth is 23% (inactive) in the experiment with NCI-H226 lung; -67% (active) in the experiment on NCI-H322M lung; -24.8% (active) with HOP-62 NSCLC; -55.6% (active) in the experiment on NCI-H460 lung; -20.3% (active) with A549/ATCC NSCLC; -50.8% (active) with 786-0 renal. In addition, the growth in the experiment with DU-145 prostate was -97.2% (active); in the experiment on SF-268 CNS, -45.5% (active); with SF-295 CNS, -55.2% (active); with SF-539 CNS, -23% (active); with HCT-15 colon, -43.1% (active); in the experiment with HT29 colon, -33.3% (active). Further, the growth with SNB-75 CNS is -24.3% (active); with SNB-19 CNS, -69.5% (active); in the experiment on PC-3 prostate, -18.4% (active); in the experiment with EKVX NSCLC it was -46.5% (active); in the experiment on UO-31 renal, -69.6% (active); in the experiment with ACHN renal, -71% (active). For the same compound, the figures for the growth in the experiment with HL-60(TB) leukemia and in the experiment on MOLT-4 leukemia were -29.8% (active) and -8.14% (active), respectively.
As to `CN1C(=O)[C@]23SSC1(C)C(=O)N2[C@H]1Nc2ccccc2C1([C@@]12c4ccccc4N[C@@H]1N1C(=O)C4(C)SS[C@]1(C(=O)N4C)[C@H]2O)[C@@H]3O` (stereo not given in full), the growth in the experiment on NCI-H226 lung is -96.6% (active); with NCI-H322M lung, -74.2% (active); in the experiment with HOP-62 NSCLC, -91% (active); in the experiment on NCI-H460 lung, -87.4% (active); in the experiment with A549/ATCC NSCLC, -86.9% (active); with 786-0 renal, -99.1% (active). The growth in the experiment on DU-145 prostate is -94.1% (active); with SF-268 CNS it was -86.5% (active); with SF-295 CNS, -80.2% (active); in the experiment with SF-539 CNS, -91.3% (active); in the experiment on HCT-15 colon, -45.4% (active); in the experiment with HT29 colon, -66.7% (active). Moreover, the growth in the experiment with SNB-75 CNS is -85.8% (active); in the experiment on SNB-19 CNS, -99.4% (active); with PC-3 prostate, -79.9% (active); in the experiment on EKVX NSCLC, -97.4% (active); with UO-31 renal it was -100% (active); with ACHN renal it was -98.8% (active). Further, the growth was -19.4% (active) in the experiment on HL-60(TB) leukemia and -20.6% (active) with MOLT-4 leukemia.
Take `CC1=C(CCC=NNC(N)=O)C2=C(C)C3(CC3)[C@@](C)(O)C(=O)C2=C1`: the growth was -41.6% (active) in the experiment on NCI-H226 lung; -16.2% (active) with NCI-H322M lung; -55.2% (active) in the experiment on HOP-62 NSCLC; -29.2% (active) in the experiment with NCI-H460 lung; 4.54% (active) in the experiment with A549/ATCC NSCLC; -37.6% (active) in the experiment with 786-0 renal. The growth in the experiment on DU-145 prostate is -9.85% (active); in the experiment on SF-268 CNS, -17.8% (active); in the experiment on SF-295 CNS it was -6.5% (active); in the experiment on SF-539 CNS, -58.5% (active); with HCT-15 colon, -16.6% (active); in the experiment with HT29 colon, -9.67% (active). Further, the growth in the experiment on SNB-75 CNS was -63.9% (active); in the experiment with SNB-19 CNS it was 3.45% (active); in the experiment with PC-3 prostate, 1.22% (active); in the experiment on EKVX NSCLC it was -12.8% (active); in the experiment on UO-31 renal, -29.1% (active); in the experiment on ACHN renal, -10.3% (active). Also, the growth in the experiment with HL-60(TB) leukemia is 5.99% (active); in the experiment on MOLT-4 leukemia it was 47.2% (inactive).
For `N#Cc1c(-n2c(Br)c(Br)c3cc(Br)ccc32)[nH]c2c(Br)cc(Br)cc12`, the growth is -20.5% (active) in the experiment with NCI-H226 lung; 0.977% (active) in the experiment with NCI-H322M lung; -50.9% (active) in the experiment with HOP-62 NSCLC; -2.03% (active) with NCI-H460 lung; 10.3% (inactive) with A549/ATCC NSCLC; -19.1% (active) in the experiment on 786-0 renal. Also, the growth with DU-145 prostate was 17% (inactive); with SF-268 CNS, 9.61% (active); in the experiment with SF-295 CNS, -67% (active); in the experiment on SF-539 CNS, 6.25% (active); in the experiment with HCT-15 colon it was -27% (active); in the experiment on HT29 colon, -15.1% (active). The growth with SNB-75 CNS is -9.71% (active); in the experiment on SNB-19 CNS it was 15% (inactive); with PC-3 prostate, -8.16% (active); with EKVX NSCLC, 3.62% (active); in the experiment with UO-31 renal, 1.66% (active); in the experiment on ACHN renal, 1.41% (active). The growth was 1.07% (active) in the experiment on HL-60(TB) leukemia and 2.02% (active) in the experiment on MOLT-4 leukemia.
With `Cc1ccc(CNc2nc3ccc(OC/C(=C/F)CN)cc3o2)cn1`, the growth in the experiment with NCI-H226 lung is 90.3% (inactive); with NCI-H322M lung, 105% (inactive); in the experiment on HOP-62 NSCLC, 72.9% (inactive); with NCI-H460 lung, 93.7% (inactive); in the experiment on A549/ATCC NSCLC, 95.6% (inactive); in the experiment with 786-0 renal it was 92.3% (inactive). Also, the growth is 88.4% (inactive) in the experiment with DU-145 prostate; 89.8% (inactive) with SF-268 CNS; 99.9% (inactive) with SF-295 CNS; 94.9% (inactive) with SF-539 CNS; 112% (inactive) in the experiment on HCT-15 colon; 112% (inactive) with HT29 colon. Further, the growth in the experiment on SNB-75 CNS was 55.5% (inactive); in the experiment with SNB-19 CNS, 98.8% (inactive); with PC-3 prostate it was 98.3% (inactive); in the experiment with EKVX NSCLC, 61.7% (inactive); in the experiment on UO-31 renal, 58.4% (inactive); in the experiment on ACHN renal it was 99% (inactive). The growth in the experiment with HL-60(TB) leukemia was 141% (inactive); with MOLT-4 leukemia, 99.8% (inactive).
On to `C/C=C/CC(C)C(O)[C@H](NC(=O)[C@@H]1CCCN1C(=O)C(C)(C)NC(=O)CCCCCCCCC)C(=O)N[C@@](C)(CC)C(=O)N[C@@H](CCC(N)=O)C(=O)N[C@H](CCC(N)=O)C(=O)NC(C)(C)C(=O)NC(C)(C)C(=O)N[C@@H](CCC(N)=O)C(=O)N[C@H](CC(C)C)C(=O)N[C@H](CO)CC(C)C` (stereo not given in full), for which the growth in the experiment on NCI-H226 lung was -0.538% (active) and 75.5% (inactive); with NCI-H322M lung, 31% (inactive) and 67.6% (inactive); in the experiment on HOP-62 NSCLC, -12.3% (active) and 28.3% (inactive); in the experiment with NCI-H460 lung, -56.6% (active) and 12.7% (inactive); in the experiment on A549/ATCC NSCLC, 78.8% (inactive) and 99.8% (inactive); in the experiment on 786-0 renal, -39.5% (active) and 25.2% (inactive). Further, the growth with DU-145 prostate was -94.5% (active) and -42.1% (active); in the experiment on SF-268 CNS, -77% (active) and 4.8% (active); in the experiment with SF-295 CNS, -64.6% (active) and -30.2% (active); in the experiment with SF-539 CNS, -69.3% (active) and 12% (inactive); in the experiment on HCT-15 colon, 38% (inactive) and 89.3% (inactive); in the experiment on HT29 colon, 58.1% (inactive) and 90.2% (inactive). Besides, the growth was -55.9% (active) and -38.8% (active) with SNB-75 CNS; -28.9% (active) and 35.2% (inactive) in the experiment on SNB-19 CNS; 21.4% (inactive) and 32.4% (inactive) in the experiment with PC-3 prostate; 0.155% (active) and 23% (inactive) with EKVX NSCLC; 39.1% (inactive) and 62.6% (inactive) in the experiment on UO-31 renal; 40.3% (inactive) and 68.4% (inactive) with ACHN renal. Moreover, the growth with HL-60(TB) leukemia was 1.3% (active) and 79.5% (inactive); with MOLT-4 leukemia, 18.8% (inactive) and 54.7% (inactive).
